Bioassay records deposited in PubChem BioAssay by several laboratories.
TMEM16A act: TMEM16A chloride channel activators or potentiators, primary screen, cell-based, HTS | HEK293 TMEM16A/YFP-H148Q/I152L, iodide quench fluorescence; active compounds read low | B-score at 10 µM | actives 0.3% (n = 340,000) | AID 623877, 2012;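 active = fluorescence-ratio B-score plate-corrected deviation score at least 3 library SD below zero, with starting fluorescence score within 5 deviations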;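 note: channel opened by trigger with iodide after compound preincubation; score built on the fluorescence ratio of max minus min over baseline; more negative score means more quench and so TMEM16A activation or potentiation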
TMEM16A inh: TMEM16A chloride channel inhibitors, primary screen, cell-based, HTS; HEK293 TMEM16A/YFP iodide influx fluorescence, ionomycin; normalized B-score (activity score, 25-100; higher = stronger inhibition) at 10 µM; actives 1.2% (n = 310,000); AID 588511, 2011;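 active = ratio plate-corrected score three or more library SD toward inhibition, starting fluorescence score within five deviations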;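 note: score derived from kinetic fluorescence span divided by baseline fluorescence per well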
TLR9-MyD88 block: inhibitors of TLR9-MyD88 association in cells, primary screen, cell-based, CHO, BLA complementation, fluorescence | Toll-like receptor 9 (Homo sapiens) + Myeloid differentiation primary response protein … | CCF4 FRET ratio | inhibition, % at 4.98 µM | actives 0.21% (n = 340,000) | AID 504734, 2011;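 active = inhibition above the mean over all tested compounds plus 3 SD, cut at about 21% in these data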;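 note: 0% = DMSO only wells and 100% = clavulanate BLA inhibitor control wells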
HTR2A ag: mouse Htr2a agonists via beta-arrestin recruitment, primary screen, cell-based, luminescence; CHO-K1 mHTR2A beta-arrestin complementation; percent of 30 µM serotonin response; activation, % at 7.6 µM; AID 624169, 2012; actives 0.66% (n = 360,000);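 active = activation above a run cutoff, the mean activation of all tested compounds plus 3 SD, cut at about 14% in these data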;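 note: 0% = plate median of compound wells and 100% = 30 µM serotonin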
NOD2-RIPK2 inh: NOD2-RIPK2 binding disruptors in cells, primary screen, fluorescence, CHO cells, BLA complementation. CCF4 ratio. actives 0.38% (n = 360,000). inhibition, % at 4.98 µM. Receptor-interacting serine/threonine-protein kinase 2 (Homo sapiens), O43353. AID 624267, 2012; in the data active = inhibition above about 21%;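 note: 0% = vehicle only and 100% = reference blocker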
TLR4-MyD88 BLA: inhibitors of TLR4-MyD88 association in cells, primary screen, cell-based, HeLa CL3-4, BLA complementation, FRET ratio. actives 0.18% (n = 200,000). inhibition, % at 8.4 µM. HeLa CL3-4 TLR4/MyD88 BLA complementation; in the data active = inhibition above about 25%;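 note: 0% = vehicle and 100% = reference inhibitor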
TMEM16A reconf: TMEM16A chloride channel inhibitors, confirmation, cell-based, re-confirmation; shares compounds with TMEM16A inh; HEK293 TMEM16A/YFP-H148Q, iodide quench fluorescence; ionomycin added to raise cell calcium; inhibition, % at 10 µM; actives 39% (n = 2,300); AID 652189, 2013;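 active = mean duplicate percent inhibition, scaled so buffer wells are 0 and the reference blocker 100, over three buffer SD above buffer mean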
HEK293 Ca mobil: calcium mobilization in TMEM16A/YFP HEK293 cells, confirmation, counter-screen for TMEM16A inhibitor project; Fluo4 calcium mobilization; actives 2% (n = 2,300); shares compounds with TMEM16A inh; calcium response (% of ionomycin), % at 10 µM;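 active = duplicate-averaged calcium signal over 20% of the ionomycin maximum, relative to buffer baseline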;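 note: each well's signal is peak minus trough fluorescence divided by its pre-addition baseline; 0% = buffer wells and 100% = ionomycin wells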
YFP-HEK293 quench: iodide YFP quench changes in parental YFP-HEK293, counter-screen for TMEM16A inhibitor project, cell-based | shares compounds with TMEM16A inh | ionomycin | YFP ratio F(max-min)/F0 at 10 µM | 2,300 tested, under 10 active;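 active = yellow fluorescent protein signal ratio exceeding the buffer control mean by over 5 SD of those controls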;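 note: ratio is mean of duplicate wells from kinetic YFP trace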
ClC-1 rat inh: ClC-1 chloride channel inhibition, selectivity assay for TMEM16A inhibitor project, cell-based, voltage-dependent ClC-1; shares compounds with TMEM16A inh; 2,300 tested, under 10 active; ratio percent, % at 10 µM; AID 652236, 2013; CHO ClC-1-YFP, iodide influx fluorescence quench; iodide control reads 0, buffer control 100;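 active = duplicate-mean ratio percent above the mean of iodide-only control wells, which defines zero, plus 5 of their SD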;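 note: higher percent means stronger block of ClC-1 iodide influx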
Active calls of the source: *. Compounds with a hit are over-represented: about 2.4% of the library has one in this group of screens.

For CSc1ccccc1C(=O)NCC1CCCO1 (configuration not stated) the results were TMEM16A act inactive, TMEM16A inh 100*, TLR9-MyD88 block 1, HTR2A ag 1, NOD2-RIPK2 inh -3, TLR4-MyD88 BLA -4, TMEM16A reconf inactive, HEK293 Ca mobil inactive, YFP-HEK293 quench -0.99 and ClC-1 rat inh -12.
`COc1ccc(-n2c(C)cc(C(=O)COC(=O)Cn3cnc4ccccc43)c2C)cc1` gave TMEM16A act inactive, TMEM16A inh 100*, TLR9-MyD88 block 4, HTR2A ag 8, NOD2-RIPK2 inh -2, TLR4-MyD88 BLA 5, TMEM16A reconf 23%*, HEK293 Ca mobil inactive, YFP-HEK293 quench -1.2 and ClC-1 rat inh -10.
Screening N#Cc1c(N2CCN(C(=O)c3ccco3)CC2)nc(-c2ccccc2)c2c1CCCC2 returned TMEM16A act inactive, TMEM16A inh 100*, TLR9-MyD88 block 0, HTR2A ag -8, NOD2-RIPK2 inh 1, TLR4-MyD88 BLA 15, TMEM16A reconf 24%*, HEK293 Ca mobil inactive, YFP-HEK293 quench -1.2 and ClC-1 rat inh -12.
Screening COc1ccc(NS(=O)(=O)c2ccc3oc(SC4CCOC4=O)nc3c2)cc1 (configuration not stated) returned TMEM16A act inactive, TMEM16A inh 25*, TLR9-MyD88 block -3, HTR2A ag 2, NOD2-RIPK2 inh 5, TLR4-MyD88 BLA 6, TMEM16A reconf 37%*, HEK293 Ca mobil inactive, YFP-HEK293 quench -1.1 and ClC-1 rat inh -10.
`COc1ccc(C(=O)CSc2[nH]c(=O)cc(C(F)(F)F)c2C#N)cc1` gave TMEM16A act inactive, TMEM16A inh 25*, TLR9-MyD88 block -1, HTR2A ag 7, NOD2-RIPK2 inh -7, TMEM16A reconf 22%*, HEK293 Ca mobil inactive, YFP-HEK293 quench -1 and ClC-1 rat inh -14.
For CN(CC(=O)Nc1cc(S(=O)(=O)N2CCCC2)ccc1Cl)Cc1cccs1 the results were TMEM16A act inactive, TMEM16A inh inactive, TLR9-MyD88 block -1, HTR2A ag 5 and NOD2-RIPK2 inh 5.
Screening Cc1onc(C(=O)Nc2ccc(OC(F)(F)F)cc2)c1[N+](=O)[O-] returned TMEM16A act inactive, TMEM16A inh inactive, TLR9-MyD88 block 3, HTR2A ag -7 and NOD2-RIPK2 inh -4.
O=C1Nc2ccccc2N=C(c2ccccc2)C1N1CCOCC1 (configuration not stated) was read as TMEM16A act inactive, TMEM16A inh inactive, TLR9-MyD88 block -1, HTR2A ag -3, NOD2-RIPK2 inh 0 and TLR4-MyD88 BLA 0.
CC(=O)Nc1cc(-c2nn(C)c(=O)c3ccccc23)ccc1N1CCCCC1 was read as TMEM16A act inactive, TMEM16A inh inactive, TLR9-MyD88 block 7, HTR2A ag 5, NOD2-RIPK2 inh 2 and TLR4-MyD88 BLA 13.
